Values joined by “and” are separate entries in the source; they are usually repeats but may differ in a detail not shown here. Equal values may be shown once. In all, about 5,500 compounds went through this assay and about 2,000 (36%) were called active. About 18% were inconclusive and are not listed. No stated cut-off is given here; in the data, active means normalized growth mostly below about 0.91 (no sharp cut-off); inconclusive means no clear call, values can overlap the other calls; inactive means mostly above about 0.92. The list shows a part of the results.
Assay: chemical genetic growth profiling, strain panel (AID 1159580);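 further: tested at 20 µM; growth read once vehicle control cultures reached saturation at 30 °C; 1 = growth at the plate median or of vehicle wells; lower values mean less growth of the strain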
Conditions: growth OD

Measured: normalized growth

C#CCN(C)Cc1ccccc1
inactive: S. cerevisiae deletion strains, locus YJR075W, strain HOC1, active compounds read low 0.991 | S. cerevisiae deletion strains, locus YKL009W, strain mrt4, active compounds read low 1.02 | S. cerevisiae deletion strains, locus YKL068W, active compounds read low 1 | S. cerevisiae deletion strains, locus YKL085W, strain MDH1 (second series), active compounds read low 1 | S. cerevisiae deletion strains, locus YKL085W, strain MDH1, active compounds read low 1 | S. cerevisiae deletion strains, locus YKL160W, strain elf1, active compounds read low 1.01 | S. cerevisiae deletion strains, locus YKL190W, strain CNB1, active compounds read low 0.997 | S. cerevisiae deletion strains, locus YKR001C, strain vps1, active compounds read low 1.02 | S. cerevisiae deletion strains, locus YKR026C, strain gcn3, active compounds read low 1.02 | S. cerevisiae deletion strains, locus YKR091W, strain srl3, active compounds read low 1.02 | S. cerevisiae deletion strains, locus YLL001W, strain dnm1, active compounds read low 1.02 | S. cerevisiae deletion strains, locus YLL026W, active compounds read low 1 | S. cerevisiae deletion strains, locus YLL041C, strain sdh2, active compounds read low 0.968 | S. cerevisiae deletion strains, locus YLR027C, strain aat2, active compounds read low 0.991 | S. cerevisiae deletion strains, locus YLR039C, strain RIC1, active compounds read low 1.02 | S. cerevisiae deletion strains, locus YLR058C, strain SHM2, active compounds read low 0.998 | S. cerevisiae deletion strains, locus YLR102C, strain apc9, active compounds read low 1.01 | S. cerevisiae deletion strains, locus YLR113W, strain HOG1, active compounds read low 1 | S. cerevisiae deletion strains, locus YLR221C, strain rsa3, active compounds read low 1.01 | S. cerevisiae deletion strains, locus YLR258W, strain gsy2, active compounds read low 1 | S. cerevisiae deletion strains, locus YLR262C, strain YPT6 (second series), active compounds read low 1.05 | S. cerevisiae deletion strains, locus YLR262C, strain YPT6, active compounds read low 0.997 | S. cerevisiae deletion strains, locus YLR268W, strain sec22, active compounds read low 1.06 | S. cerevisiae deletion strains, locus YLR320W, strain mms22, active compounds read low 0.99 | S. cerevisiae deletion strains, locus YLR330W, strain CHS5, active compounds read low 1 | S. cerevisiae deletion strains, locus YLR342W, strain FKS1 (second series), active compounds read low 1.02 | S. cerevisiae deletion strains, locus YLR342W, strain FKS1, active compounds read low 1.03 | S. cerevisiae deletion strains, locus YLR357W, strain rsc2, active compounds read low 1.05 | S. cerevisiae deletion strains, locus YLR370C, strain arc18, active compounds read low 0.987 | S. cerevisiae deletion strains, locus YLR371W, strain rom2, active compounds read low 1.02 | S. cerevisiae deletion strains, locus YLR384C, strain iki3, active compounds read low 0.996 | S. cerevisiae deletion strains, locus YLR418C, strain cdc73, active compounds read low 1.02 | S. cerevisiae deletion strains, locus YML016C, strain PPZ1, active compounds read low 1 | S. cerevisiae deletion strains, locus YML032C, strain rad52, active compounds read low 1.02 | S. cerevisiae deletion strains, locus YML120C, strain ndi1, active compounds read low 0.999 | S. cerevisiae deletion strains, locus YML124C, strain tub3, active compounds read low 1.01 | S. cerevisiae deletion strains, locus YMR058W, strain fet3, active compounds read low 1.04 | S. cerevisiae deletion strains, locus YMR078C, strain ctf18, active compounds read low 1.02 | S. cerevisiae deletion strains, locus YMR125W, strain sto1, active compounds read low 1.03 | S. cerevisiae deletion strains, locus YMR129W, active compounds read low 0.988 | S. cerevisiae deletion strains, locus YMR205C, strain PFK2, active compounds read low 0.98 | S. cerevisiae deletion strains, locus YMR223W, strain ubp8, active compounds read low 0.98 | S. cerevisiae deletion strains, locus YMR231W, strain pep5, active compounds read low 1.02 | S. cerevisiae deletion strains, locus YMR263W, strain SAP30, active compounds read low 0.995 | S. cerevisiae deletion strains, locus YMR307W, strain GAS1, active compounds read low 0.994 and 0.99 | S. cerevisiae deletion strains, locus YNL067W, strain RPL9B, active compounds read low 0.99 | S. cerevisiae deletion strains, locus YNL071W, strain lat1, active compounds read low 1.02 | S. cerevisiae deletion strains, locus YNL128W, strain TEP1, active compounds read low 1.01 and 0.994 | S. cerevisiae deletion strains, locus YNL153C, strain GIM3, active compounds read low 1.15 | S. cerevisiae deletion strains, locus YNL175C, strain NOP13, active compounds read low 1.01 | S. cerevisiae deletion strains, locus YNL183C, strain NPR1, active compounds read low 0.944 | S. cerevisiae deletion strains, locus YNL197C, strain WHI3, active compounds read low 1.01 | S. cerevisiae deletion strains, locus YNL209W, strain ssb2, active compounds read low 1.02 | S. cerevisiae deletion strains, locus YNL224C, strain SQS1, active compounds read low 1.04 | S. cerevisiae deletion strains, locus YNL233W, strain BNI4, active compounds read low 0.996 | S. cerevisiae deletion strains, locus YNL248C, strain rpa49, active compounds read low 1.03 | S. cerevisiae deletion strains, locus YNL250W, strain rad50, active compounds read low 1.01 | S. cerevisiae deletion strains, locus YNL271C, strain bni1, active compounds read low 1.02 | S. cerevisiae deletion strains, locus YNL298W, strain CLA4, active compounds read low 1.03 | S. cerevisiae deletion strains, locus YNL307C, strain MCK1, active compounds read low 1.03 | S. cerevisiae deletion strains, locus YNL322C, strain KRE1 (second series), active compounds read low 1.03 | S. cerevisiae deletion strains, locus YNR049C, strain mso1, active compounds read low 0.961 | S. cerevisiae deletion strains, locus YNR052C, strain pop2, active compounds read low 1.03 | S. cerevisiae deletion strains, locus YOL006C, strain TOP1, active compounds read low 1 | S. cerevisiae deletion strains, locus YOL012C, strain htz1 0.939 | S. cerevisiae deletion strains, locus YOL147C, strain pex11, active compounds read low 1.02 | S. cerevisiae deletion strains, locus YOR001W, strain rrp6, active compounds read low 1.01 | S. cerevisiae deletion strains, locus YOR061W, strain CKA2, active compounds read low 1 | S. cerevisiae deletion strains, locus YOR069W, strain VPS5, active compounds read low 1 | S. cerevisiae deletion strains, locus YOR070C, strain gyp1, active compounds read low 1.01 | S. cerevisiae deletion strains, locus YOR080W, strain dia2, active compounds read low 1.02 | S. cerevisiae deletion strains, locus YOR083W, strain WHI5 (second series), active compounds read low 1.01 | S. cerevisiae deletion strains, locus YOR083W, strain WHI5, active compounds read low 1 | S. cerevisiae deletion strains, locus YOR106W, strain vam3, active compounds read low 0.996 | S. cerevisiae deletion strains, locus YOR136W, strain idh2, active compounds read low 1.01 | S. cerevisiae deletion strains, locus YOR144C, strain elg1, active compounds read low 1.01 | S. cerevisiae deletion strains, locus YOR184W, strain ser1, active compounds read low 1.01 | S. cerevisiae deletion strains, locus YOR231W, strain MKK1, active compounds read low 0.997 | S. cerevisiae deletion strains, locus YOR265W, strain rbl2, active compounds read low 1.01 | S. cerevisiae deletion strains, locus YOR270C, strain vph1, active compounds read low 1.06 | S. cerevisiae deletion strains, locus YOR290C, strain snf2, active compounds read low 0.999 | S. cerevisiae deletion strains, locus YOR316C, strain cot1, active compounds read low 1.02 | S. cerevisiae deletion strains, locus YPL051W, strain arl3, active compounds read low 1.02 | S. cerevisiae deletion strains, locus YPL078C, strain atp4, active compounds read low 1.05 | S. cerevisiae deletion strains, locus YPL106C, strain sse1, active compounds read low 1.07 | S. cerevisiae deletion strains, locus YPL240C, strain hsp82, active compounds read low 0.979 | S. cerevisiae deletion strains, locus YPL256C, strain CLN2, active compounds read low 0.939 | S. cerevisiae deletion strains, locus YPR119W, strain clb2, active compounds read low 1.02 | S. cerevisiae deletion strains, locus YPR141C, strain kar3, active compounds read low 1 | S. cerevisiae deletion strains, locus YPR163C, strain tif3, active compounds read low 1.02 | S. cerevisiae deletion strains, locus YPR167C, strain met16, active compounds read low 1.02 | S. cerevisiae deletion strains, strain wtn01, active compounds read low 1.02 | S. cerevisiae strains, strain wild type, active compounds read low 0.998
